According to PubChem BioAssay AID720519 (National Center for Advancing Translational Sciences (NCATS), 2013):
Records with an inconclusive call do not appear. Activity calls are given as the source filed them. Calls come from the whole dose curve; as a rule, active = well fitted activation curve with a large enough effect; inconclusive = small, poorly fitted or top-dose-only effect; inactive = flat fitted curve, though single readings scatter.

Assay: qHTS for Inhibitors of Cell Surface uPA Generation: Confirmatory Assay for Cherry-picked Compounds; note: 0% is about no effect
Conditions: cell surface uPA activity generation, qHTS confirmation; series mostly up to 115 µM; inhibition: at the top concentration
Summary of the method: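 RAW 264.7 cells at 4000/well, incubated overnight, then treated with compounds. After 24 h at 37 C, viability was read by ATPlite luminescence. An increase in signal indicates blocked uPA-dependent LF entry.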

inhibition, inactive:
NC(=O)c1cc2ccncc2c2ccccc12 -1.41%
COc1cccc(-n2c(SCC(=O)Nc3cc(C)on3)nc3c([nH]c4ccccc43)c2=O)c1 10.4%
O=C(C[C@H]1C[C@H](C(=O)N2CCOCC2)[C@@]2(CCC3CCCC3)c3[nH]c4cc(-c5ccco5)ccc4c3CCN2C1=O)NCc1cccc(C(F)(F)F)c1 -1.11%
CCN(c1ccc(OC)cc1)S(=O)(=O)c1ccc2c(c1)NC(=O)CS2 -2.56%
O=C1C[C@@H]2CCN3C(=O)CCC[C@@H]([C@H]23)[C@H]1Cc1ccccc1 -1.18%
Cc1c(NC(=O)C(C)OC(=O)CCC2CCCC2)c(=O)n(-c2ccccc2)n1C (stereo not given) 0.008%
CCC(C)Nc1cc(C)nc2ncnn12 (stereo not given) -1.7%
CCc1ccc(NC(=O)Cn2cnc([N+](=O)[O-])c2)cc1 -1.53%
N#Cc1cccc(NC(=O)Cn2cnc(S(=O)(=O)N3CCOCC3)c2)c1 -0.879%
Cc1ccc(C(=O)NC(=S)Nc2ccc3[nH]c(=O)[nH]c3c2)c(C)c1 -1.36%
Cc1nc(SCC(=O)NCCN2C(=O)CSC2=O)nc(C)c1C -1.28%
CC(=O)c1ccc2c(c1)c1ccccc1n2CC(C)C -0.0624%
Cc1cnc(C(=O)OCC(=O)Nc2ccc3c(c2)OCCO3)cn1 -0.779%
O=C(NCC1CCCO1)c1c(O)c2cccc3c2n(c1=O)CCC3 (stereo not given) -3.48%
O=c1ccc(S(=O)(=O)N2CCCC2)c[nH]1 -0.713%
COc1ccc(C(=O)CC(=O)C(=O)Nc2ccccc2)cc1 -3.21%
Cc1nn(CC(=O)OCC(=O)NC(C)c2ccccc2)c(C)c1[N+](=O)[O-] (stereo not given) -1.75%
O=C(COc1ccc(C(=S)N2CCOCC2)cc1)N1CCOCC1 -1.16%
C/C(=N\NC(=O)c1cccc([N+](=O)[O-])c1)c1cccnc1 -1.45%
CCCCCCCCCOC(=O)C1N2C(=O)[C@@H](NC(=O)COc3ccccc3)[C@H]2SC1(C)C (stereo not given in full) -3.41%
